Bioassay records deposited in PubChem by National Center for Advancing Translational Sciences (NCATS).
PTHR1 ag – activates the human parathyroid hormone receptor PTHR1; Q03431; HEK293 GP2 PTHR1 cells, GloSensor cAMP luminescence, 1 h; Potency, µM (series often up to 115 µM), for inactives: at the highest dose activation, actives largely listed as activators; actives 0.075% (n = 410,000); AID 743266; also: nearly all actives have a fitted effect of over 55% in size
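HEK-293-derived GP2 cells expressing PTHR1 and a GloSensor cAMP reporter, 3,000/well, plated overnight, given luciferin plus IBMX (each 0.5 mM as added) for 1 h at 37 °C, then compound for 1 h at 37 °C. Luminescence was read after 15 min at room temperature.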
GLP1R inv ag – inverse agonists of human GLP-1 receptor | P43220 | HEK293 GLP-1R CRE-luciferase, luminescence, 24 h; GLP-1R form is constitutively active | Potency, µM (top dose mostly 38.3 µM), without a hit: at the highest dose activity change, negative = inhibition, actives largely listed as inhibitors | actives 1.6% (n = 410,000); also: % is scaled to controls: 0 for no effect and ±100 for the full control effect; nearly all actives have a fitted effect of over 55% in size
Target sequence (P43220 whole entry, looked up): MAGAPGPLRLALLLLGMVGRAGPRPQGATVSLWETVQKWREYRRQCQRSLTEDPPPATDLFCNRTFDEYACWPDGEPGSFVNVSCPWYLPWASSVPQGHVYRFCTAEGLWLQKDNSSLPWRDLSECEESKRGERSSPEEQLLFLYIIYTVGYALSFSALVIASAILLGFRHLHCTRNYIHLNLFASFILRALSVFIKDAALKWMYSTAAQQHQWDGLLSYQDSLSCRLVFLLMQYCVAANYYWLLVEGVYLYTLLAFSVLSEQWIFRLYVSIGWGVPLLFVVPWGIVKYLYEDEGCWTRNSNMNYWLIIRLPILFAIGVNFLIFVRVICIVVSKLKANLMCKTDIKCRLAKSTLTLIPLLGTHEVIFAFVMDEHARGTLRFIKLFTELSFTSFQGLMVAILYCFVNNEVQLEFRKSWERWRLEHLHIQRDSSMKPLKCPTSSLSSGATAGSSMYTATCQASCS
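Readout was luciferase luminescence, measured 12 min after detection reagent at room temperature. Beforehand, GLP-1R reporter HEK293 cells had sat 12 h, then received compounds for 24 hr at 37 deg C.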
HEK293 tox – cytotoxicity counter-screen for GLP-1 receptor inverse agonists. actives 0.13% (n = 410,000). HEK293 cAMP-luciferase reporter cells, luminescence, 24 h. Potency, µM (highest dose often 38.3 µM), for inactives: at the top dose activity change, negative = inhibition, hits mostly inhibitors;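 also: loss of luciferase light is scored as toxicity; % is scaled to controls: 0 for no effect and ±100 for the full control effect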
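Seeding density was 200 cells/uL; after overnight-length (12 h) culture, 23 nL compounds went on for 24 h at 37 °C. Readout used a luciferase detection reagent, luminescence taken after 12 min at room temperature.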
GLP1R ag – agonists of human GLP-1 receptor | P43220 | HEK293 GLP-1R CRE-luciferase, luminescence, 4-6 h; cells express a hypersensitive GLP-1R form | Potency, µM (highest dose often 45.6 µM), without a hit: at the highest dose activation, usual class: activators | actives 0.007% (n = 380,000) | AID 624172; also: % of control where 0% means no effect
* hit, by the source's call; i = inactive; ? = inconclusive; nt = not tested or not shown; [ ] = dose if it differs, or a comment. The list is not random: actives were taken first. Their share in the collection is about 1.7%. Calls follow the shape of the dose curve; as a rule, active = well fitted curve in the direction sought with a large enough effect; inconclusive = small, poorly fitted or top-dose-only effect, or another doubt; inactive = no such curve, though single readings can be large; an effect the other way counts as inactive or inconclusive. Potency is read from the fitted curve at half-maximal effect.

SMILES	PTHR1 ag	GLP1R inv ag	HEK293 tox	GLP1R ag
CCc1ccc(NC(=O)CC2C(=O)N(c3cccc(OC)c3)C(=O)N2Cc2ccco2)cc1 (stereo unspecified)	i	-17%	-2%	nt
Cc1cccc(C(=O)N[C@H](C(=O)Nc2cc(S(=O)(=O)N3CCCCC3)ccc2C)C(C)C)c1	i	10µM*	-6%	-4%
CN(C)S(=O)(=O)N(CC(=O)NCCSCc1ccc(Cl)cc1)c1ccccc1	-21%	8.9µM*	5%	15%
CCN(CC(O)COc1ccc(OCC(O)CN(CC)C2CCCCC2)cc1)C1CCCCC1 (stereo unspecified)	-5%	2.2µM*	-19%	1%
Cc1ccc(SCc2nc(-c3ccc(C(=O)NCCc4ccc(Cl)cc4)cc3)oc2C)cc1	-6%	9%	3%	nt
CC(=O)O[C@H]1CC[C@@]2(C)C(=CCC3C2CC[C@]2(C)C(c4cccnc4)=CCC32)C1 (stereo partly specified)	nt	nt	nt	-4%
C(#Cc1ccc(C#CCN2CCCC2)cc1)CN1CCCC1	-19%	3.5µM*	?	6%
CC(c1ccccc1)N1C(=O)c2cccnc2C1=O (stereo unspecified)	-36%	5%	2%	-2%
CCS/C(N)=N/N=C/c1cc(C)ccc1O	-6%[57.5 µM]	?	?	-35%
COc1ccc(/C=C/C(=O)OCCC(C)C)cc1	nt	nt	nt	3%
S=C(Nc1ccc(Nc2ccccc2)cc1)NC1CCCCCC1	-18%	5µM*	-8%	5%
COc1ccc(NC(=O)CNC(=O)Cn2ccc3ccccc3c2=O)cc1OC	-11%	23%	1%	0%
O=C(COc1ccc(Br)cc1Cl)NC1CCCCC1	-38%	12%	0%	0%
O=C(NCC(c1ccco1)N1CCc2ccccc21)C(=O)Nc1ccc(F)cc1F (stereo unspecified)	-19%	4µM*	-1%	-5%
COc1ccccc1/C=C/C=C(\C#N)C(=O)NC(C)c1ccccc1 (stereo unspecified)	-8%	11µM*	?	13%
CCOC(=O)c1c(S(=O)(=O)N2CCC(C(=O)NCc3cccc(OC)c3)CC2)c(C)n(C)c1C	i	-3%	-3%	nt
O=C1C=CC(=C(c2ccc(O)cc2)c2ccc(O)cc2)C=C1	-95%	5.6µM*	8.9µM*	-6%
CCCSc1nc2sc3c(c2c(=O)n1CC)CC(C)(C)OC3	-5%	10µM*	-13%	20%
COc1cccc(Nc2c3c(nc4c(-c5ccccc5)c(C)nn24)CCC3)c1	-17%	5µM*	2%	2%
CC1(C(=O)NCc2ccccc2)Cc2c(-c3ccc4c(c3)OCO4)ccnc2O1 (stereo unspecified)	i	2.8µM*	-25%	10%
CN(CC(=O)NCC(c1ccco1)N1CCCCC1)S(=O)(=O)c1ccc(Cl)cc1 (stereo unspecified)	i	13µM*	0%	15%
COc1ccc(N2CCN(C(c3ccccc3)c3nnnn3Cc3ccc(F)cc3)CC2)cc1 (stereo unspecified)	-11%	13µM*	-11%	3%
Cc1ccc(Oc2ncccc2/C=N/OCc2ccc(Cl)c(Cl)c2)cc1	-22%	10µM*	0%	-8%
Cc1ccc(CNC(=O)c2c(C)oc3nc(C)nc(N4CCOCC4)c23)cc1	i	8%	-4%	nt
Cc1c(C)n(Cc2ccccc2)c2ccc(C(=O)NCCc3ccccc3Cl)cc12	i	10µM*	1%	nt
SMILES	PTHR1 ag	GLP1R inv ag	HEK293 tox	GLP1R ag
CN(CC(=O)Nc1cc(Cl)cc(Cl)c1)Cc1cccs1	i	13µM*	-5%	15%
Cc1ccc(C)c(OCc2cc(C(=O)NC3CCN(Cc4ccccc4)CC3)no2)c1	-35%	2.2µM*	0%	-1%
CC1(C(=O)NCc2ccccc2)Cc2c(-c3ccccc3)ccnc2O1 (stereo unspecified)	-63%	?	-28%	-4%
C=C(C)CNC(=S)N/N=C(\C)c1ccc(OC)cc1	-10%	5.6µM*	?	-1%
Cc1cc(C)cc(NC(=O)C2CCCN(c3nnc(-n4c(C)ccc4C)s3)C2)c1 (stereo unspecified)	-29%	?	-7%	nt
CC(=O)c1cccc(NC(=S)NC2CCCCC2)c1	-7%	27%	-4%	1%
CC(C)CCNC(=O)c1onc(CSc2ccc(Cl)cc2)c1C(=O)NCCC(C)C	i	10µM*	2%	4%
Cc1ccc(N2CC(c3nnc(Cc4ccc(F)cc4)o3)CC2=O)cc1 (stereo unspecified)	-16%	9%	7%	nt
Cc1c(NS(=O)(=O)c2ccccc2)cc(C(C)C)c(O)c1S(=O)(=O)c1ccc(Cl)cc1	-24%	?	-6%	-6%
COc1cccc(NC(=O)CN(C)C(=O)C23CC4CC(CC(Cl)(C4)C2)C3)c1	-1%	7.9µM*	-14%	2%
CN(C)CCn1c2c(c(SCC(=O)Nc3cccc(C(F)(F)F)c3)nc1=O)CCCC2	-9%	10µM*	-7%	7%
O=C(CCSCc1cccc(Cl)c1)NCCC1=CCCCC1	i	10µM*	-6%	3%
COc1ccc(C(=O)N2c3ccc(C)cc3C(C)(c3ccccc3)CC2(C)C)cc1 (stereo unspecified)	-32%	10µM*	6%	nt
Fc1ccc(-c2nc3ccc(Br)cn3c2Cc2ccccc2)cc1	-11%	8.9µM*	-13%	17%
Cc1cc(C)c(S(=O)(=O)c2ccccc2)c(OC(=O)c2c(Cl)cc(Cl)cc2Cl)n1	-9%[57.5 µM]	7.9µM*	?	-11%
CC(C)CCNC(=O)c1onc(CSc2ccc(F)cc2)c1C(=O)NCCC(C)C	i	?	19%	-4%
CC1=C(C(=O)N(C)C)CC(CC(=O)NC(c2ccccc2)c2ccccc2)C(=O)N1Cc1ccc(C(C)(C)C)cc1 (stereo unspecified)	i	?	-18%	2%
CCC(=O)N1CCCc2cc(S(=O)(=O)N3CCC(C(=O)NCc4ccc(F)cc4)CC3)ccc21	-18%	7%	0%	nt
Cc1ccc(CNC(=O)c2cn(C)c3ccc(S(=O)(=O)N4CCC(C)CC4)cc3c2=O)cc1	i	11%	0%	nt
COCCNC(=S)N/N=C(\C)c1ccc(OC)cc1	-6%	?	?	15%
O=C(N/N=C/c1c[nH]c2ccc(Br)cc12)c1ccn(Cc2ccc(Cl)cc2Cl)n1	i	11µM*	-9%	-2%
COc1ccc(-c2c3c(=O)n(C)c(=O)n(C)c3c3n2-c2ccccc2NC3c2ccc(OC)cc2)cc1 (stereo unspecified)	-13%	6%	-18%	nt
CCN(Cc1ccccc1)S(=O)(=O)c1cc(C(=O)NCC2CCCCC2)ccc1OC	-12%	?	-11%	9%
O=c1[nH]nc(Sc2ncnc3sccc23)n1CCc1ccccc1	-23%	5.6µM*	?	-7%
CCOC(=O)c1c(CN2CCN(CCO)CC2)n(-c2ccccc2)c2cc(Br)c(O)cc12	i	2.2µM*	?	16%
